For 20 compounds, growth inhibition, inhibition and outcome results are on record in PubChem BioAssay.

A short description of experiment [1]: antimalarial activity against Dd2 strain (AID 2302;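 active = growth inhibition above 50% at the single 2 µM test dose, taken to imply half-maximal potency below 2 µM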;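 note: 0% = DMSO untreated growth and 100% = chloroquine plus artemisinin killed control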). The conditions noted are these: P. falciparum Dd2 in RBCs, LDH growth readout, 72 h; at 2 µM; stronger effect = higher value.
A short description of experiment [2]: HepG2 cytotoxicity, primary screen, cytotoxicity control for P. falciparum antimalarial project, cell-based, ATP luminescence (AID 2303;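 active = inhibition above 50%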;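 note: 0% = DMSO wells and 100% = digitonin-killed cells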). Conditions: HepG2 viability, 24-48 h, at 10 µM, stronger effect = higher value.
Experiment [3] has as its target L-lactate dehydrogenase (Plasmodium falciparum (isolate CDC / Honduras)) (UniProt Q27743). As to the kind of experiment: PfLDH activity inhibition – cell lysate, 3D7 strain, counter-screen for P. falciparum growth inhibition project (AID 2304).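 Note: 0% = vehicle and 100% = reference inhibitor.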 The conditions noted are these: P. falciparum 3D7 crude extract, LDH APAD/NBT absorbance; at 2 µM; stronger effect = higher value. On the technique in general: A counterscreen serves to expose hits that act by an unwanted route or on another target.

Experiment [4] can be described thus: inhibition of 3D7 malaria parasite growth – strain 3D7 (AID 2306).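 Note: 0% = DMSO wells and 100% = chloroquine plus artemisinin control wells.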 Conditions: P. falciparum 3D7 erythrocytic growth, LDH absorbance, 72 h; at 2 µM; stronger effect = higher value.
Experiment [5] addresses Calcium-dependent protein kinase 1 (Plasmodium falciparum (isolate 3D7)) (UniProt P62344). As to the kind of experiment: PfCDPK1 kinase inhibitors, biochemical, TCAMS library (AID 1159585; cut-off not given, nearly all actives have IC50 up to about 0.98 µM;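 note: inhibitors leave more ATP so luminescence rises with inhibition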). Conditions: recombinant PfCDPK1, Kinase-Glo ATP depletion luminescence. (Kinase-Glo measures the ATP left after a reaction by luminescence.)
Experiment [6] addresses Plasmodium falciparum protein kinase 6 (PK6, PF3D7_1337100) (UniProt Q8IDW1). Kind of experiment: PfPK6 kinase inhibitors, biochemical, TCAMS library (AID 1159586). The conditions noted are these: recombinant PfPK6, Kinase-Glo ATP depletion luminescence.
For experiment [7], the target named is Protein kinase 7 (PK7), Plasmodium falciparum 3D7 (PF3D7_0213400) (UniProt Q7YTF7). As to the kind of experiment: inhibition of Plasmodium PK7 catalytic activity – biochemical, TCAMS antimalarial set, Kinase-Glo luminescence (AID 1159587). The conditions noted are these: recombinant PfPK7, Kinase-Glo ATP depletion luminescence.
Chain of Protein kinase 7 (PK7), Plasmodium falciparum 3D7 (PF3D7_0213400) (Q7YTF7 1-343): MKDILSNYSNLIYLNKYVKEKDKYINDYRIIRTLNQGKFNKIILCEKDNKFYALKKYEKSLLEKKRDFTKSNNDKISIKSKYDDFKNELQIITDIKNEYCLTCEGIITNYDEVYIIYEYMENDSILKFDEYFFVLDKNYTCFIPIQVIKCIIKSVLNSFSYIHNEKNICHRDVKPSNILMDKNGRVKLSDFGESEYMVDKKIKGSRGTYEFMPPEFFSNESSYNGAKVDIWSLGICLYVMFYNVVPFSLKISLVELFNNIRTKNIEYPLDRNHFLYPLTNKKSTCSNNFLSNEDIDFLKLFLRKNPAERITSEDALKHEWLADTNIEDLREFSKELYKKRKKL
The target of experiment [8] is Calcium-dependent protein kinase 4 (Plasmodium falciparum (isolate 3D7)) (UniProt Q8IBS5). Kind of experiment: PfCDPK4 kinase inhibitors, biochemical, TCAMS library (AID 1159588; cut-off not given, nearly all actives have IC50 up to about 0.91 µM). Conditions: recombinant PfCDPK4, Kinase-Glo ATP depletion luminescence.
Chain of Calcium-dependent protein kinase 4 (Plasmodium falciparum (isolate 3D7)) (Q8IBS5 whole entry, looked up): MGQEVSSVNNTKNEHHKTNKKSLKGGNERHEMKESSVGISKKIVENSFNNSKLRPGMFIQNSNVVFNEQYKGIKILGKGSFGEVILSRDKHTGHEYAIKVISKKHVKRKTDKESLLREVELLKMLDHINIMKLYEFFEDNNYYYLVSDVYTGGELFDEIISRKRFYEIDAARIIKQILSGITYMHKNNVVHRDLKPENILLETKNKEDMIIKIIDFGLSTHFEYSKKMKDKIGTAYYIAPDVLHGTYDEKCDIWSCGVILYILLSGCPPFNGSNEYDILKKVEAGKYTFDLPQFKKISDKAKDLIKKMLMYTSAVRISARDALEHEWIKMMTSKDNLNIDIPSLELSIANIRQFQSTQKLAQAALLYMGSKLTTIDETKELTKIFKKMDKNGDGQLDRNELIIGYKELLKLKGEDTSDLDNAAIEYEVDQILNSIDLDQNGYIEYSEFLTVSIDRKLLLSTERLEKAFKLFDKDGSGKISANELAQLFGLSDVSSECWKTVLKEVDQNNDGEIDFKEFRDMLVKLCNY

Unmarked numbers belong to inactive results. For some of these results: Entries with a potency or affinity are not part of this list. The source made the active and inactive calls. Unless noted, the rule behind the calls is not given here.

Chain of L-lactate dehydrogenase (Plasmodium falciparum (isolate CDC / Honduras)) (Q27743 whole entry, looked up): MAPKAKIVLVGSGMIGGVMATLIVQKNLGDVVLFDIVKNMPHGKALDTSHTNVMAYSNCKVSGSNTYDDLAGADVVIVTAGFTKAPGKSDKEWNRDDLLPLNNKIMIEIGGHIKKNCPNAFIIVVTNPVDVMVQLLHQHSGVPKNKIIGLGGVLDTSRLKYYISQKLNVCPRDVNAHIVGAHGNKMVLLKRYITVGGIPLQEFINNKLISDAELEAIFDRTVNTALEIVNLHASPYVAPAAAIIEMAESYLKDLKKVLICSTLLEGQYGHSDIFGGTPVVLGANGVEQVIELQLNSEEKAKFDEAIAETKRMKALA
Chain of Calcium-dependent protein kinase 1 (Plasmodium falciparum (isolate 3D7)) (P62344 whole entry, looked up): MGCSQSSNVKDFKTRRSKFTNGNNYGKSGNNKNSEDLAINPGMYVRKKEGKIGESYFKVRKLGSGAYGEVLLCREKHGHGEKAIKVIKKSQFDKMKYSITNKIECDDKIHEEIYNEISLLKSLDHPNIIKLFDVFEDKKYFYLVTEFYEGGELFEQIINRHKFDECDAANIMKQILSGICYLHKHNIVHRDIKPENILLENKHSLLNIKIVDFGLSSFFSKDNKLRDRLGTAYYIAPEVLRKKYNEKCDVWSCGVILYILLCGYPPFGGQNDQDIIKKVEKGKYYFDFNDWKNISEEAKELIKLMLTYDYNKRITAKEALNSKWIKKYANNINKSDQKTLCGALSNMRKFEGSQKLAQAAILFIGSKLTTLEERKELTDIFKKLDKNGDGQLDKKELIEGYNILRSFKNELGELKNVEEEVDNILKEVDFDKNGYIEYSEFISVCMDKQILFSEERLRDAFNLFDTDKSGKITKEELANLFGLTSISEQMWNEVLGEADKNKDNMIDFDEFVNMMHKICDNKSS
Chain of Plasmodium falciparum protein kinase 6 (PK6, PF3D7_1337100) (Q8IDW1 1-305): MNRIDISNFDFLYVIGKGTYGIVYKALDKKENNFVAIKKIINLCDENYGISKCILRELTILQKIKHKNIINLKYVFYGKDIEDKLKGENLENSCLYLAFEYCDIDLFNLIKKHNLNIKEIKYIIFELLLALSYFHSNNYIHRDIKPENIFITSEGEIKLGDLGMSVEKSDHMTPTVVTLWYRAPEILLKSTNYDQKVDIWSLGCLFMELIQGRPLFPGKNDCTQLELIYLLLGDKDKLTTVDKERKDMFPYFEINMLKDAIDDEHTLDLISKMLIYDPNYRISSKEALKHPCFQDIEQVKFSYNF

On to `CCC(C)(C)c1ccc(OCC(O)CN2CCCCC2)c(C(C)(C)CC)c1` (stereo not given), for which the results for the growth inhibition in experiment [1] and in experiment [4] were 26% and 91% (active), respectively. In addition, the figures for the inhibition in experiment [2] and in experiment [3] were 14% and -9%, respectively. Also, the result in experiment [5], in experiment [6], in experiment [7] and in experiment [8] was inactive.

With `CCCNc1nc(NCc2c(C)cccc2C)nc(NC(C)(C)C)n1`, the values for the growth inhibition in experiment [1] and in experiment [4] were 89% (active) and 91% (active), respectively. The inhibition (usually the relative decrease from the control value, in per cent) in experiment [2] was 15%; in experiment [3], 2%. Further, the result in experiment [5], in experiment [6], in experiment [7] and in experiment [8] was inactive.

For `CN(C(=O)c1nn(-c2ccccn2)c2nccc(-c3cccs3)c12)C1CCCCC1`, the growth inhibition in experiment [1] was 1%; in experiment [4], 87% (active). In addition, the inhibition in experiment [2] was 4%; in experiment [3], -1%. Also, the outcome in experiment [5], in experiment [6], in experiment [7] and in experiment [8] was inactive.

In the case of `c1cc(-c2ccc(CNC3CCOCC3)cc2)cc(-c2nc3ccccc3[nH]2)c1`, the growth inhibition in experiment [1] and in experiment [4] was 100% (active) throughout. Moreover, the inhibition in experiment [2] is 30%; in experiment [3], 3%. The outcome in experiment [5], in experiment [6], in experiment [7] and in experiment [8] was inactive.

Regarding `N#Cc1ccc(-c2ccc(C(=O)NCCCCN3CCC(c4nc5ccccc5[nH]4)CC3)cc2)cc1`, the growth inhibition in experiment [1] is 13%; in experiment [4] it was 92% (active). Moreover, the inhibition in experiment [2] is 43%; in experiment [3], 4%. In addition, the result in experiment [5], in experiment [6], in experiment [7] and in experiment [8] was inactive.

With `CCN(CC)C(=NCCCCCCN=C(/N=C(\N)Nc1ccc(Cl)c(Cl)c1)N(CC)CC)/N=C(\N)Nc1ccc(Cl)c(Cl)c1`, the growth inhibition was 90% (active) in experiment [1] and 94% (active) in experiment [4]. Besides, the figures for the inhibition in experiment [2] and in experiment [3] were 1% and -3%, respectively. For the same compound, the result in experiment [5], in experiment [6], in experiment [7] and in experiment [8] was inactive.

With `CCOCCCn1c(=N)c(C(=O)NCc2ccc(F)cc2)cc2c(=O)n3cccc(C)c3nc21`, the growth inhibition in experiment [1] is 40%; in experiment [4], 101% (active). Further, the inhibition in experiment [2] is 21%; in experiment [3] it was 5%. Also, the outcome in experiment [5], in experiment [6], in experiment [7] and in experiment [8] was inactive.

Take `N#Cc1ccc2c(c1)CCN(CCC1CCC(NC(=O)c3cc4cccc(Cl)c4[nH]3)CC1)CC2` (stereo not given): the growth inhibition was 78% (active) in experiment [1] and 99% (active) in experiment [4]. In addition, the inhibition in experiment [2] was 34%; in experiment [3], 0%. Also, the outcome in experiment [5], in experiment [6], in experiment [7] and in experiment [8] was inactive.

Regarding `Cc1cccc(C)c1CNc1ccnc2ccccc12`, the growth inhibition in experiment [1] was 10%; in experiment [4], 92% (active). For the same compound, the inhibition was 59% (active) in experiment [2] and -1% in experiment [3]. Moreover, the outcome in experiment [5], in experiment [6], in experiment [7] and in experiment [8] was inactive.

Take `CC(C)[C@H](NC(=O)c1ccc(O)c(-c2cccc(C(F)(F)F)c2)c1)C(=O)NCCN1CCCCC1`: the results for the growth inhibition in experiment [1] and in experiment [4] were 29% and 99% (active), respectively. Further, the inhibition in experiment [2] is 3%; in experiment [3], 2%. The outcome in experiment [5], in experiment [6], in experiment [7] and in experiment [8] was inactive.

Regarding `CCn1ccc2c(N3CCCS3(=O)=O)cc(C(=O)N[C@@H](Cc3ccccc3)[C@H](O)CNC3CCCCC3)cc21`, the growth inhibition in experiment [1] was 98% (active); in experiment [4], 97% (active). Moreover, the results for the inhibition in experiment [2] and in experiment [3] were -1% and 1%, respectively. In addition, the outcome in experiment [5], in experiment [6], in experiment [7] and in experiment [8] was inactive.

`c1cc(Nc2nc(-c3ccc(-c4csc(Nc5ccncc5)n4)cc3)cs2)ccn1`: the figures for the growth inhibition in experiment [1] and in experiment [4] were 99% (active) and 100% (active), respectively. Besides, the figures for the inhibition in experiment [2] and in experiment [3] were 91% (active) and -4%, respectively. The result in experiment [5], in experiment [6], in experiment [7] and in experiment [8] was inactive.

For the compound `Cn1cncc1C(=O)Nc1cccc(-c2cccc(-c3nc4ccc(F)cc4[nH]3)c2)c1`, the results for the growth inhibition in experiment [1] and in experiment [4] were 45% and 102% (active), respectively. For the same compound, the inhibition in experiment [2] is 16%; in experiment [3], 3%. Besides, the outcome in experiment [5], in experiment [6], in experiment [7] and in experiment [8] was inactive.

As to `COc1cccc(C2=CC(c3ccccc3)n3ncc(C(=O)Nc4ccc(Cl)cc4)c3N2)c1` (stereo not given), the figures for the growth inhibition in experiment [1] and in experiment [4] were 28% and 88% (active), respectively. The inhibition was 7% in experiment [2] and -1% in experiment [3]. The outcome in experiment [5], in experiment [6], in experiment [7] and in experiment [8] was inactive.

Consider `COc1ccc(OC)c(C=NNc2nc3ccccc3[nH]2)c1`, for which the results for the growth inhibition in experiment [1] and in experiment [4] were 28% and 99% (active), respectively. In addition, the inhibition is -6% in experiment [2] and 7% in experiment [3]. The outcome in experiment [5], in experiment [6], in experiment [7] and in experiment [8] was inactive.

As for `Cc1[nH]c(C)c(-c2ccc(OCc3ccccc3C(F)(F)F)nc2)c(=O)c1Br`, the growth inhibition was 97% (active) in experiment [1] and 98% (active) in experiment [4]. The inhibition in experiment [2] is 35%; in experiment [3], -6%. Besides, the outcome in experiment [5], in experiment [6], in experiment [7] and in experiment [8] was inactive.

`CCS(=O)(=O)N1CCN(c2nc(-c3ccccc3)nc(COC)c2Cc2ccccc2F)CC1`: the growth inhibition in experiment [1] is 34%; in experiment [4], 82% (active). Besides, the inhibition in experiment [2] is -2%; in experiment [3] it was 0%. For the same compound, the outcome in experiment [5], in experiment [6], in experiment [7] and in experiment [8] was inactive.

As for `C=CCO[C@@H]1O[C@H](COC(c2ccccc2)(c2ccccc2)c2ccccc2)[C@@H](OC(C)=O)[C@H](OC(C)=O)[C@H]1NC(C)=O`, the results for the growth inhibition in experiment [1] and in experiment [4] were 66% (active) and 93% (active), respectively. Besides, the inhibition in experiment [2] and in experiment [3] was -1% in each case. For the same compound, the outcome in experiment [5], in experiment [6], in experiment [7] and in experiment [8] was inactive.

As to `COc1ccccc1NC(=O)CSc1nc2cccnc2n1-c1ccccc1OC`, the results for the growth inhibition in experiment [1] and in experiment [4] were 91% (active) and 94% (active), respectively. The inhibition in experiment [2] was -4%; in experiment [3], -3%. Further, the result in experiment [5], in experiment [6], in experiment [7] and in experiment [8] was inactive.

As for `COc1ccc(CNC(=O)c2cnc3c(O)cccc3c2Nc2cccc(NC(=O)c3ccc(-c4ccccc4)cc3)c2)cc1`, the growth inhibition in experiment [1] was 83% (active); in experiment [4], 90% (active). The inhibition in experiment [2] is 42%; in experiment [3], 6%. Also, the result in experiment [5], in experiment [6], in experiment [7] and in experiment [8] was inactive.
